According to PubChem BioAssay (EPA / NIEHS):
Where a structure was tested more than once in an assay, its records may differ in their call. The source made the active and inactive calls. The calls were made as follows: active = hit-call score of the fitted dose curve at least 0.9, where 1 is the maximum; inactive = score below 0.9.

What follows are compounds tested on Tissue plasminogen activator (tPA), PLAT (gene 5327) (assay: BSK_BE3C_tPA: BioMAP Diversity Plus: BE3C Assay for Tissue plasminogen activator (tPA) Biomarker Activity (AID 2283041)). Conditions: primary human bronchial epithelial cells; actives raise or lower the signal.
Method: BSK_BE3C is a cell-based, multiplexed-readout assay that uses bronchial epithelial cell, a human lung primary cell, with measurements taken at 24 hours after chemical dosing in a 96-well plate.BSK_BE3C_tPA is an assay component measured in the BSK_BE3C assay. It measures tPA antibody related to regulation of gene expression using ELISA technology.Data from the assay component BSK_BE3C_tPA was analyzed into 1 assay endpoint. This assay endpoint, BSK_BE3C_tPA, was analyzed with bidirectional fitting relative to DMSO as the negative control and baseline of activity. Using a type of binding reporter, gain or loss-of-signal activity can be used to understand changes in the signaling as they relate to the gene PLAT. Furthermore, this assay endpoint can be referred to as a primary readout, because this assay has produced multiple assay endpoints where this one serves a signaling function. To generalize the intended target to other relatable targets, this assay endpoint is annotated to the protease intended target family, where the subfamily is serine protease.
The levels of cell surface (or secreted, indicated by the prefix "s") biomarker endpoints were measured by ELISA. Overt cytotoxicity to cells in confluent adherent cultures (all systems other than the BT system) was assessed by measuring total protein levels using sulforhodamine B (SRB) staining in parallel cultures at the time of biomarker measurements, indicated as SRB endpoints. For proliferation assays for adherent cell types, individual cell types are cultured at sub-confluence and relative cell numbers quantified by SRB staining at time points optimized for each system (48 h: 3C and CASM3C systems; 72 h: BT and HDF3CGF systems; 96 h: SAg system). SRB was performed by staining cells with 0.1% SRB after fixation with 10% TCA and reading wells at 560 nm.Viability and proliferation of PBMC (T cells) was quantified by Alamar Blue reduction for the SAg and BT systems. For PBMC viability (referred to as PBMC Cytotoxicity within the assay endpoint names), cells were plated (75,000/well in a 96-well plate) and then chemical samples added for 1 h before addition of activators, SEB and TSST-1 (20 ng/mL final concentration each). Cells were incubated for 90 h. Then, Alamar Blue (20 uL/well) (Invitrogen, Cat DAL1100) was added for 6 h, and the plates were read with a fluorescence microplate reader at 546/580 nm (excitation/emission). For PBMC proliferation, cells were plated and activated as above but incubated for only 16 h prior to addition of Alamar Blue. Plates were read after 6 h.
For `CO/C=C(/C(=O)OC)c1ccccc1Oc1cc(Oc2ccccc2C#N)ncn1`, the AC50 was 28.2 µM (active) and the outcome was “inactive”. In the case of `O=C(O)COc1nc(Cl)c(Cl)cc1Cl`, the outcome is reported as “inactive”. With `CCCC1COC(Cn2cncn2)(c2ccc(Cl)cc2Cl)O1` (stereo not given) the outcome was “inactive”. `CNC(=S)S` was tested, and the outcome was “inactive”. With `COc1ccc(C(c2ccc(OC)cc2)C(Cl)(Cl)Cl)cc1` the outcome was “inactive”. With `CCc1nn(C)c(C(=O)NCc2ccc(C(C)(C)C)cc2)c1Cl` the AC50 was 20 µM (active). With `Cc1c(F)c(F)c(COC(=O)C2C(/C=C(\Cl)C(F)(F)F)C2(C)C)c(F)c1F` (stereo not given) the outcome was “inactive”. For `CCCCOC(=O)c1ccccc1C(=O)OCCCC`, the outcome was “inactive”. `CN(C)C(=S)SSC(=S)N(C)C` was tested, and the AC50 was 12 µM (active). For `COC(=O)C(C)Oc1ccc(Oc2ccc(Cl)cc2Cl)cc1` (stereo not given), the outcome was “inactive”. In the case of `CC(Oc1ccc(Cl)cc1Cl)C(=O)O` (stereo not given), the outcome is reported as “inactive”. With `N#CC(CCc1ccc(Cl)cc1)(Cn1cncn1)c1ccccc1` (stereo not given) the outcome was “inactive”. For `CNC(=O)ON=CC(C)(C)SC`, the outcome was “inactive”. In the case of `Cc1ccc(-c2c(Cl)nc(C#N)n2S(=O)(=O)N(C)C)cc1`, the outcome is reported as “inactive”. `CC1COC(Cn2cncn2)(c2ccc(Oc3ccc(Cl)cc3)cc2Cl)O1` (stereo not given) was tested, and the AC50 was 27.4 µM (active). `N#Cc1cc(Br)c(O)c(Br)c1` was tested, and the outcome was “inactive”. In the case of `CON(C)C(=O)Nc1ccc(Cl)c(Cl)c1`, the outcome is reported as “inactive”. In the case of `O=C(Nc1ccccc1)Nc1ccnc(Cl)c1`, the outcome is reported as “inactive”. `COC(=O)C=C(C)OP(=O)(OC)OC` was tested, and the outcome was “inactive”. For `C=CCC1=C(C)C(OC(=O)C2C(C=C(C)C)C2(C)C)CC1=O` (stereo not given), the outcome was “inactive”. With `Fc1ccc(Oc2ccnc3cc(Cl)cc(Cl)c23)cc1` the AC50 was 31.9 µM (active). In the case of `COC(=O)c1ccccc1C(=O)OC`, the outcome is reported as “inactive”. In the case of `CCCCNC(=O)OCC#CI`, the AC50 is reported as 30 µM (active) and the outcome is reported as “inactive”. In the case of `CCNc1nc(Cl)nc(NCC)n1`, the outcome is reported as “inactive”. `CCOC(=O)C(Cl)Cc1cc(-n2nc(C)n(C(F)F)c2=O)c(F)cc1Cl` (stereo not given) was tested, and the outcome was “inactive”. `CCCCNC(=O)n1c(NC(=O)OC)nc2ccccc21` was tested, and the outcome was “inactive”. In the case of `CCCCC(CC)COC(=O)c1ccccc1C(=O)OCC(CC)CCCC` (stereo not given), the outcome is reported as “inactive”. `CS/C(C)=N/OC(=O)N(C)SN(C)C(=O)O/N=C(\C)SC` was tested, and the outcome was “inactive”. `OC(c1ccc(Cl)cc1)(c1cncnc1)c1ccccc1Cl` (stereo not given) was tested, and the outcome was “inactive”. For `C=CC1(C)OC(=O)N(c2cc(Cl)cc(Cl)c2)C1=O` (stereo not given), the outcome was “inactive”. In the case of `COP(N)(=O)SC` (stereo not given), the outcome is reported as “inactive”. `CC(C)Oc1cc(-n2nc(C(C)(C)C)oc2=O)c(Cl)cc1Cl` was tested, and the outcome was “inactive”. `COc1nc(NC(C)C)nc(NC(C)C)n1` was tested, and the outcome was “inactive”. `COc1cnc(OC)n2nc(NS(=O)(=O)c3c(OCC(F)F)cccc3C(F)(F)F)nc12` was tested, and the outcome was “inactive”. In the case of `COC(=O)N(OC)c1ccccc1COc1ccn(-c2ccc(Cl)cc2)n1`, the outcome is reported as “inactive”. `CCNc1nc(Cl)nc(NC(C)C)n1` was tested, and the outcome was “inactive”. With `C=CCC1=C(C)[C@@H](OC(=O)[C@@H]2[C@@H](C=C(C)C)C2(C)C)CC1=O` the outcome was “inactive”. In the case of `Cc1cc(Cl)ccc1OCC(=O)O`, the outcome is reported as “inactive”.
